According to PubChem BioAssay (NCATS):
Inconclusive results are not listed. Activity calls are given as the source filed them. Unless noted, calls come from the whole dose curve; as a rule, active = well fitted curve in either direction with a large enough effect (not every such curve was filed as active); inconclusive = small, poorly fitted or top-dose-only effect, or another doubt; inactive = flat fitted curve, though single readings scatter.

How the values were obtained:
[1] = molecular target: Lysosomal acid glucosylceramidase (Homo sapiens) (UniProt P04062); experiment: Glucocerebrosidase-p2 (AID 348; in the data active = potency below about 10 µM; note: potency is the fitted concentration of half-maximal effect); details: purified GBA, blue fluorogenic substrate, 40 min
Sequence of Lysosomal acid glucosylceramidase (Homo sapiens) (P04062 whole entry, looked up): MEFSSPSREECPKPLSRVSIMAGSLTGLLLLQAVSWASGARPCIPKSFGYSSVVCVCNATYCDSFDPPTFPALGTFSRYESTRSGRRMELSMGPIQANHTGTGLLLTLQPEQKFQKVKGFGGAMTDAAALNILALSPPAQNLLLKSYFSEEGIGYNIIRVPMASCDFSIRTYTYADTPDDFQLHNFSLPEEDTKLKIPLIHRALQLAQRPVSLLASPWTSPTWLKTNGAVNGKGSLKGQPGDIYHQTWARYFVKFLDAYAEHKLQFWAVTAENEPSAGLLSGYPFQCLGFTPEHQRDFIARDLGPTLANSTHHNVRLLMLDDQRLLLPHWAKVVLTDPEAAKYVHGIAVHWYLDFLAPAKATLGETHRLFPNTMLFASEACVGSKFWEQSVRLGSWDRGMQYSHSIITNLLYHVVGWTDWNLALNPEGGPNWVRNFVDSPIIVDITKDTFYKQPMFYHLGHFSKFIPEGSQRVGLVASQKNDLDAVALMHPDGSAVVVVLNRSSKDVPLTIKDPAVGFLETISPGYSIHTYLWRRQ
Summary of the method: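 Compounds titrated from 0.6 nM upwards against 0.2 nM enzyme in pH 5.9 citric acid/KH2PO4, taurocholate, tween-20; blue fluorogenic substrate 80 uM, 40 min room temperature, stopped and read Ex 365/Em 440 for AC50.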

[2] = AP1 Signaling Pathway (AID 357); details: ME-180 AP-1-bla reporter, EGF-induced, beta-lactamase ratio, 5 h; at 7.69 µM (top of the series) unless noted;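 note: ME-180 reporter cells stimulated with EGF at its EC50 level; % is set by controls: 0 for no effect and ±100 for the full control effect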
Summary of the method: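 Titration-series screen for positive or negative modulators of EC50 EGF-induced signaling in ME-180 cells carrying an AP-1-driven beta-lactamase reporter. After 5 hours at 37 degrees Celsius, CCF4 460nm/530nm emission ratio gave %Activity; AC50 values derived.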

[3] = molecular target: Cytochrome P450 1A2 (Homo sapiens) (UniProt P05177); experiment: p450-cyp1a2 (AID 410; calls by dose curve; note: potency is the fitted concentration of half-maximal effect;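 for activity change, negative = inhibition: -100% = full effect of reference inhibitor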); details: recombinant CYP1A2, luciferin-ME demethylation, luminescence; series mostly up to 11.4 µM
Sequence of Cytochrome P450 1A2 (Homo sapiens) (P05177 whole entry, looked up): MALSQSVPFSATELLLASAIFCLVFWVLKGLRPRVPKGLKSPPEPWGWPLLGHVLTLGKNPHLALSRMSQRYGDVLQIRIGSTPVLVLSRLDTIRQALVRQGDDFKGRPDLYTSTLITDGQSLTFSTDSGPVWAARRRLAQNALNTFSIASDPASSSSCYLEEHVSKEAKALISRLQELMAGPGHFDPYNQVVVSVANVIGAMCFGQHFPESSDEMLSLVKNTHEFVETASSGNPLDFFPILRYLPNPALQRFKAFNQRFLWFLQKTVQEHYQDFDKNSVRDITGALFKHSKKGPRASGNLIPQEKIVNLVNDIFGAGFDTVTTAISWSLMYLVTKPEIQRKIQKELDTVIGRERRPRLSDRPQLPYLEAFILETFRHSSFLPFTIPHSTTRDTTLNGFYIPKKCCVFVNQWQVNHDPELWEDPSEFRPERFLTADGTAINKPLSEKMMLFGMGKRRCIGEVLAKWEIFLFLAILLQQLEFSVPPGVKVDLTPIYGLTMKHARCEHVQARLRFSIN
Summary of the method: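 Inhibition was calculated relative to 57 uM furafylline (full inhibition). The reaction used human CYP1A2 at 20nM with Luciferin-ME at its Km, 100uM, driven by an NADPH-regenerating system for 60 min at room temperature.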

[4] = Stat Signaling Pathway (AID 446); details: ME-180 SIE beta-lactamase reporter, IL-6 stimulated, 5 h; at 7.69 µM (top of the series) unless noted;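 note: ME-180 cervical cancer cells given 40 pM IL-6 alongside compound; SIE-controlled beta-lactamase reporter measured as 460/530 nm FRET emission ratio; % is set by controls: 0 for no effect and ±100 for the full control effect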
Summary of the method: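 ME-180 SIE-bla cells; overnight plating; cpd + IL-6 40 pM, 5 h, 37 C; LiveBLAzer 2.5 h RT; 460/530 nm emission ratio. Normalized to 300 pM IL-6 and 125 nM JAK inhibitor controls.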

[5] = molecular target: Glucocorticoid receptor (Homo sapiens) (UniProt P04150); experiment: GR-GFP Redistribution (AID 450;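 active = compounds whose dose series gives a full or clear partial fitted curve of increased nuclear translocation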; note: potency is the fitted concentration of half-maximal effect); details: U2OS GR-GFP nuclear translocation, laser cytometry, 2 h
Sequence of Glucocorticoid receptor (Homo sapiens) (P04150 whole entry, looked up, the tested form may be a part): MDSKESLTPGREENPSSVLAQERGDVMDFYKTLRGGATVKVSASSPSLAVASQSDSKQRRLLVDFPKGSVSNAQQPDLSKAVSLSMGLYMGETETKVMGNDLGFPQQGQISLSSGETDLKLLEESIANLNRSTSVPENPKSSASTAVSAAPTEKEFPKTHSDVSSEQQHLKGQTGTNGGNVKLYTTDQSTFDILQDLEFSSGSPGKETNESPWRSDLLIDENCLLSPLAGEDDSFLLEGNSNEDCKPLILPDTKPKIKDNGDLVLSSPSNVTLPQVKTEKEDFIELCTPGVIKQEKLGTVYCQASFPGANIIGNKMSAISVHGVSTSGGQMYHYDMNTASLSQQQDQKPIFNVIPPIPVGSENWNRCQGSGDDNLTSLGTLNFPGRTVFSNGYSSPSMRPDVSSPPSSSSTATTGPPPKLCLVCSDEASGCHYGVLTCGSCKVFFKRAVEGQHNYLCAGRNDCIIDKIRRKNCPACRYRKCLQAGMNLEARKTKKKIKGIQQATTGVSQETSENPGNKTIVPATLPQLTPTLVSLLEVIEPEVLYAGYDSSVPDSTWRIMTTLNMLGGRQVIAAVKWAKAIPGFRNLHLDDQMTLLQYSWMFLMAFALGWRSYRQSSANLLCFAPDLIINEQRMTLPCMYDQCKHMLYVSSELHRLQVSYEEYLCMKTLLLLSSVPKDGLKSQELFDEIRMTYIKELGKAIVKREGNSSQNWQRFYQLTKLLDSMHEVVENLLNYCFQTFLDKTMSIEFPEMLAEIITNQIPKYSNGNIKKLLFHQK

[6] = molecular target: Glucocorticoid receptor (Homo sapiens) (UniProt P04150); experiment: GR-EFC Redistribution (AID 451; calls by dose curve; note: potency is the fitted concentration of half-maximal effect); details: CHO-K1 GR-EFC translocation, beta-gal luminescence, 2 h
Summary of the method: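 CHO-K1 cells expressing nuclear EA and GR-ED fragments of b-gal; compounds titrated up to 46 uM final, 2 h at 37 C. GR nuclear translocation read as complemented b-gal luminescence after 1 h RT detection.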

[7] = molecular target: Mitogen-activated protein kinase 10 (Mus musculus) (UniProt Q61831); experiment: JNK3 AlphaScreen Assay (AID 530); details: JNK3 lysate, c-Jun phosphorylation; series mostly up to 11.4 µM;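 note: kinase came from lysate of stimulated human HepG2 cells; signal reports phosphorylation of biotinylated GST-cJun 1-79 at Ser73 with 10 µM ATP; % is set by controls: 0 for no effect and ±100 for the full control effect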
Summary of the method: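 qHTS format: compounds tested as titrations against IL-1beta/TNF-alpha-activated HepG2 lysate JNK3 with biotin-GST-cJun substrate and 10 uM ATP at room temperature. Loss of anti-phospho-cJun AlphaScreen signal indicates inhibition.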

[8] = molecular target: 3',5'-cyclic-AMP phosphodiesterase 4B (Homo sapiens) (UniProt Q07343); experiment: qHTS Assay for Inhibitors of PDE-IV (AID 607; active = well fitted activation curve with a large enough effect in the main read-out, with a control signal flat, not every such curve was filed as active; note: % of control where 0% means no effect); details: HEK293 ACTOne CNG channel cells, membrane potential fluorescence; series mostly up to 22.9 µM
Sequence of 3',5'-cyclic-AMP phosphodiesterase 4B (Homo sapiens) (Q07343 whole entry, looked up): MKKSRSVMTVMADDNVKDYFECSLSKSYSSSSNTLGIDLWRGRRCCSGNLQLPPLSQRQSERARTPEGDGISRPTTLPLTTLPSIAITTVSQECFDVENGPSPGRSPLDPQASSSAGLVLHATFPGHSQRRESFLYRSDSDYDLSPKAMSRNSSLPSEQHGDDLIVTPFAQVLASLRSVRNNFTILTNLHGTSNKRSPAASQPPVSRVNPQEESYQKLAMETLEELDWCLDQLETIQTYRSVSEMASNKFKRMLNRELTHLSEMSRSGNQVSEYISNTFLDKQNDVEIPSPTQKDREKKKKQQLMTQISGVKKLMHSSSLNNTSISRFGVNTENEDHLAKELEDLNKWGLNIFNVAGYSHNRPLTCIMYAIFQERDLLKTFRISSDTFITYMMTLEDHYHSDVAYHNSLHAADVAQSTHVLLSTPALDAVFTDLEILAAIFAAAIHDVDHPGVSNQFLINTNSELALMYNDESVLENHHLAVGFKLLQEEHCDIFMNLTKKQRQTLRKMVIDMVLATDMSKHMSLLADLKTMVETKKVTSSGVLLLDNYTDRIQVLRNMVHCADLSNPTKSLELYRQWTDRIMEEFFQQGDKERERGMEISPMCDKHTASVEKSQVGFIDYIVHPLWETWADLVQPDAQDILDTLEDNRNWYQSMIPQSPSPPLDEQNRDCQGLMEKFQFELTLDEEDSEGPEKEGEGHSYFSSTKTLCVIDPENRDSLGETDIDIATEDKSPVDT
Summary of the method: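 ACTOne HEK293 cells carry a modified cAMP-gated CNG channel and express endogenous PDE4; plated 1000 cells/well, compounds up to 22.9 uM final. Membrane-potential dye fluorescence (ex 535/em 590) was read; parental cells received 10 uM forskolin + 100 uM RO 20-1724.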

[9] = molecular target: Cytochrome P450 2C19 (Homo sapiens) (UniProt P33261); experiment: qHTS Assay for Inhibitors and Substrates of Cytochrome P450 2C19 (AID 899; active = well fitted curve in the direction sought with a large enough effect; an effect the other way counts as inactive or inconclusive; note: nearly all actives have a fitted effect of over 60% in size; note: potency is the fitted concentration of half-maximal effect); details: recombinant CYP2C19, luciferin-H EGE luminescence; series mostly up to 11.4 µM
Sequence of Cytochrome P450 2C19 (Homo sapiens) (P33261 whole entry, looked up): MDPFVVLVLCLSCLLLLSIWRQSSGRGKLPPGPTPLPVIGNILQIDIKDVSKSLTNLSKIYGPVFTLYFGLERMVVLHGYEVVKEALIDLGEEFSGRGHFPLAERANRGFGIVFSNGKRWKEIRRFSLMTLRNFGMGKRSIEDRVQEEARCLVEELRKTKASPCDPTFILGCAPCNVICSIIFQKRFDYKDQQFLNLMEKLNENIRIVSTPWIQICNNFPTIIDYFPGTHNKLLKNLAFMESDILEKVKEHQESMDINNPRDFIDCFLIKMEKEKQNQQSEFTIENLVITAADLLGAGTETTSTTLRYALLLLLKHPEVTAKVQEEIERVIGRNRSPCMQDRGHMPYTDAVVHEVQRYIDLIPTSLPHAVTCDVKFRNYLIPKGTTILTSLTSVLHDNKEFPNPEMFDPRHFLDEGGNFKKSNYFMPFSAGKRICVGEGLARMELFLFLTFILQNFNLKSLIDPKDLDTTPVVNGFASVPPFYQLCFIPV
Summary of the method: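 Luminescent read-out of luciferin formed from Luciferin-H EGE (10uM, equal to KM). Enzyme 5nM in 50mM KPO4; compound added, 10 min at 37C, then NADPH regenerating system for 60 min at 37C. Full inhibition defined by 57uM ketoconazole.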

[10] = qHTS Assay for Identification of Small Molecule Agonists for Hypoxia Response Element Signaling Pathway (AID 914; active = well fitted activation curve with a large enough effect in the signal ratio, with a control signal flat, not every such curve was filed as active; the % refers to the signal ratio; note: % of control where 0% means no effect); details: ME-180 (cervical carcinoma) HRE-bla reporter, beta-lactamase ratio, CoCl2, 17 h; activation: hits give high values
Summary of the method: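 Compounds in a titration series were added to ME-180 reporter cells alongside an EC50 level of CoCl2. After 17 hours, beta-lactamase activity was read as the 460nm/530nm emission ratio of CCF4, giving AC50 values.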

[11] = molecular target: Cytochrome P450 3A4 (Homo sapiens) (UniProt P08684); experiment: qHTS Assay for Activators of Cytochrome P450 3A4 (AID 885; active = well fitted curve in the direction sought with a large enough effect; an effect the other way counts as inactive or inconclusive; note: nearly all actives have a fitted effect of over 65% in size); details: recombinant CYP3A4, Luciferin-PPXE luminescence, 60 min; series mostly up to 11.4 µM
Sequence of Cytochrome P450 3A4 (Homo sapiens) (P08684 whole entry, looked up): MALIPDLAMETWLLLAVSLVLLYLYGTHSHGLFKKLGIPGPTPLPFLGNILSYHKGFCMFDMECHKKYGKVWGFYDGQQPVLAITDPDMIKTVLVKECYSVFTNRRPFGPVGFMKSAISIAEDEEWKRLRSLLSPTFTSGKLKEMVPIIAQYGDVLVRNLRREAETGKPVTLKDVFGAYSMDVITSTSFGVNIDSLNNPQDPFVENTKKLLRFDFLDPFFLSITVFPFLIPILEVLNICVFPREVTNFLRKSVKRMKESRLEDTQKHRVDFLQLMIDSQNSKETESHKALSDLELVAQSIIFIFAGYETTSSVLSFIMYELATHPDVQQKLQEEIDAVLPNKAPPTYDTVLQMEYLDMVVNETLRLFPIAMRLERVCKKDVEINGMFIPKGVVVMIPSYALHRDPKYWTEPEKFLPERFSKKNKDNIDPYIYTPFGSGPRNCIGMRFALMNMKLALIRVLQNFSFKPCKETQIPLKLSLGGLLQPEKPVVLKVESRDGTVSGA
Summary of the method: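 20nM CYP3A4 + 25uM Luciferin-PPXE (=KM), 200mM KPO4; cpd 10 min RT; NADPH regen, 60 min RT; stop w/ detection buffer, 20 min; luminescence. Normalized to 57 uM ketoconazole.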

[12] = molecular target: Cytochrome P450 3A4 (Homo sapiens) (UniProt P08684); experiment: qHTS Assay for Inhibitors and Substrates of Cytochrome P450 3A4 (AID 884; active = well fitted curve in the direction sought with a large enough effect; an effect the other way counts as inactive or inconclusive; note: nearly all actives have a fitted effect of over 50% in size; note: potency is the fitted concentration of half-maximal effect); details: recombinant CYP3A4, Luciferin-PPXE luminescence; series mostly up to 57.1 µM
Summary of the method: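 20 nM human CYP3A4 with 25 uM Luciferin-PPXE (at KM) in 200 mM KPO4, preincubated 10 min with compound; NADPH regeneration started a 60 min RT reaction. Luciferin detected by luminescence, normalized to 57 uM ketoconazole as full inhibition.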

[13] = molecular target: Cytochrome P450 2C9 (Homo sapiens) (UniProt P11712); experiment: qHTS Assay for Inhibitors and Substrates of Cytochrome P450 2C9 (AID 883; active = well fitted curve in the direction sought with a large enough effect; an effect the other way counts as inactive or inconclusive; note: % is set by controls: 0 for no effect and ±100 for the full control effect; nearly all actives have a fitted effect of over 60% in size); details: recombinant CYP2C9, luciferin-H luminescence, 60 min; series mostly up to 11.4 µM
Sequence of Cytochrome P450 2C9 (Homo sapiens) (P11712 whole entry, looked up): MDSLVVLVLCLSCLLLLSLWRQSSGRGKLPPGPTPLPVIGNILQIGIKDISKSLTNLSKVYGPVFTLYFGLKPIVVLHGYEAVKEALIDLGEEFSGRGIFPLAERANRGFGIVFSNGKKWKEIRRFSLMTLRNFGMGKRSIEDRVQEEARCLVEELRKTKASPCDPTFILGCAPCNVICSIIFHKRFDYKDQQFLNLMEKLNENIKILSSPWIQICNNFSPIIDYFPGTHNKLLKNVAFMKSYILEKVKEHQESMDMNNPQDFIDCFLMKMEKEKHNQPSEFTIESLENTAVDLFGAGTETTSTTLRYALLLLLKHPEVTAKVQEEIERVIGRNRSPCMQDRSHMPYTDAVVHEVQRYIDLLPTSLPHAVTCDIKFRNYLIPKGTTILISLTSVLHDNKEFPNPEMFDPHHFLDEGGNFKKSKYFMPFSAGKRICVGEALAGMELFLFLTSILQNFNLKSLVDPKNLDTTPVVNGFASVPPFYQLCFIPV
Summary of the method: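 10nM CYP2C9 + 100uM Luciferin-H (=KM), 25mM KPO4; cpd 10 min 37C; NADPH regen, 60 min 37C; stop/detect with P450 Glo-Buffer 20 min; luminescence. Norm. to 57uM sulphaphenazole as full inhibition.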

[14] = molecular target: Cytochrome P450 2D6 (Homo sapiens) (UniProt P10635); experiment: qHTS Assay for Inhibitors and Substrates of Cytochrome P450 2D6 (AID 891; active = well fitted curve in the direction sought with a large enough effect; an effect the other way counts as inactive or inconclusive; note: nearly all actives have a fitted effect of over 60% in size; note: potency is the fitted concentration of half-maximal effect); details: recombinant CYP2D6, luciferin-ME EGE luminescence; series mostly up to 11.4 µM
Sequence of Cytochrome P450 2D6 (Homo sapiens) (P10635 whole entry, looked up): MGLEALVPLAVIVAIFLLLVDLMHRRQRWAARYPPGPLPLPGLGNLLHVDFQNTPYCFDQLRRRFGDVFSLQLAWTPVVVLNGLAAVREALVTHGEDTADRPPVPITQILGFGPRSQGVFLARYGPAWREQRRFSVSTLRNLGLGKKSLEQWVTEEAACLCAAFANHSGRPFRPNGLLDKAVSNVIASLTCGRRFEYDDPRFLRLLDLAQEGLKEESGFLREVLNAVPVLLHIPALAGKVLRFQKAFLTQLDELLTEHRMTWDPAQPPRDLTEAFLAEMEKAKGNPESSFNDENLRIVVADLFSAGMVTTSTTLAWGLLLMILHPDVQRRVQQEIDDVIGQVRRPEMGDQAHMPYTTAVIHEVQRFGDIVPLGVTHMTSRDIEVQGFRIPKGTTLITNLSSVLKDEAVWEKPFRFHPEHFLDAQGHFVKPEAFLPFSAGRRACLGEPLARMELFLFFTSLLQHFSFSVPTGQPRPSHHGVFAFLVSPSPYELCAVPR
Summary of the method: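 Human CYP2D6 (5 nM) with 30 uM Luciferin-ME EGE (at Km) in 100 mM KPO4, compound preincubated 10 min, then NADPH regeneration system for 60 min at room temperature. Luciferin read by luminescence; normalized to 1.43 uM quinidine.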

[15] = NFAT Signaling Pathway (AID 444); details: Jurkat NFAT-bla M1, carbachol, beta-lactamase ratio, 5 h; at 7.69 µM (top of the series) unless noted;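 note: carbachol stimulus at about its EC50 of 1 µM final; % is set by controls: 0 for no effect and ±100 for the full control effect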
Summary of the method: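 Jurkat cells with NFAT-driven β-lactamase reporter and co-expressed M1 receptor, stimulated with carbachol (final 1 uM, ~EC50), compound titration, 5 h at 37 °C. CCF4 loaded 1 h at RT; 460/530 nm ratio gave %activity and AC50.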

CC1(C)N=C(N)N=C(N)N1c1cccc(OCc2cccc([N+](=O)[O-])c2)c1
inactive: Potency [1] > 11.4 µM | activity change, negative = inhibition [2] -5.25% | activity, negative = inhibition [4] -5.32% | Potency [5] > 46 µM | Potency [6] > 9.22 µM | Potency [7] | Potency [8] | Potency [9] | activation [10] 5.31%
active: Potency [3] 5.01 µM

N#Cc1ccc(CN2CC3(CCN(C(=O)c4cc(C(F)(F)F)cc(C(F)(F)F)c4)CC3)C2)cc1
inactive: Potency [1] > 11.4 µM | activity change, negative = inhibition [2] -21.3% | Potency [3] | activity, negative = inhibition [4] 7.48% | Potency [6] > 46 µM | Potency [7] | Potency [8]

N#CCCn1c(=O)c(-c2ccccc2)nc2cnc(OCc3ccccc3)nc21
active: Potency [3] 3.16 µM
inactive: Potency [1] > 11.4 µM | activity change, negative = inhibition [2] -17.7% | activity, negative = inhibition [4] -1.68% | Potency [6] > 46 µM | Potency [7] | Potency [8]

Cc1nc2cnc(N3CCOCC3)nc2n(Cc2cccs2)c1=O
inactive: Potency [1] > 11.4 µM | activity change, negative = inhibition [2] -18.4% | activity, negative = inhibition [4] -5.33% | Potency [5] > 9.22 µM | Potency [6] > 46 µM | Potency [7] | Potency [11]
active: Potency [3] 2 µM

CN(C)c1ccc(-c2nc(Nc3ccncc3)c3ccccc3n2)cc1
active: Potency [1] 3.67 µM | Potency [3] 0.501 µM | Potency [12] 7.94 µM
inactive: activity change, negative = inhibition [2] -10.7% | activity, negative = inhibition [4] -28.2% | Potency [5] > 46 µM | Potency [6] > 46 µM | Potency [8] | Potency [11]

O=C(O)C(=Cc1ccc(-c2ccccc2)cc1)C(=O)O
inactive: Potency [1] > 11.4 µM | activity change, negative = inhibition [2] -9.3% | activity, negative = inhibition [4] -12.1% | Potency [5] > 46 µM | Potency [6] > 9.22 µM | Potency [7] | Potency [13] | activity change, negative = inhibition [12] -41.1% [at 11.4 µM] | Potency [14] | Potency [9]
active: Potency [3] 0.794 µM

N/C(=N\O)c1cn([C@@H]2O[C@@H](CO)[C@H](O)[C@@H]2O)c2ncnc(NO)c12
inactive: Potency [1] > 11.4 µM | activity change, negative = inhibition [2] 5.84% | activity change, negative = inhibition [3] -18.7% [at 2.29 µM] | Potency [5] > 46 µM | Potency [6] > 9.22 µM | Potency [7] | Potency [8]

Cc1ccccc1C(=N)c1ccccc1Cc1cccc2ccccc12
inactive: Potency [1] > 11.4 µM | activity change, negative = inhibition [2] 5.2% | activity change, negative = inhibition [3] -17.7% [at 2.29 µM] | activity, negative = inhibition [4] 9.25% | Potency [7] | Potency [8] | Potency [11]

C[C@H](CN(C)C)C(O)(c1ccccc1)c1ccccc1
inactive: Potency [1] > 11.4 µM | activity change, negative = inhibition [2] -8.88% | Potency [3] | activity, negative = inhibition [4] 8.39% | Potency [5] > 46 µM | Potency [6] > 9.22 µM | Potency [7] | Potency [8] | Potency [9]

Nc1ccn([C@H]2O[C@@H](COP(=O)(O)O)[C@@H](O)[C@H]2O)c(=O)n1
inactive: Potency [1] > 11.4 µM | activity change, negative = inhibition [2] 5.49% | Potency [3] | activity, negative = inhibition [4] 4.03% | Potency [5] > 46 µM | Potency [6] > 9.22 µM | Potency [7] | Potency [8] | Potency [9]

CC(=O)O[C@H]1CC[C@@]2(C)C(=CC[C@@H]3[C@H]4CC[C@@H]([C@H](C)C(=O)O)[C@]4(C)CC[C@H]32)C1
active: Potency [3] 3.16 µM
inactive: Potency [1] > 11.4 µM | activity change, negative = inhibition [2] -2.09% | activity, negative = inhibition [4] 9.87% | Potency [5] > 46 µM | Potency [6] > 9.22 µM | Potency [7] | Potency [8] | activation [10] 1.23%

Clc1ccc(Cl)c(SCCCN2CCNCC2)c1
inactive: Potency [1] > 11.4 µM | activity change, negative = inhibition [2] 3.23% | activity, negative = inhibition [4] -0.882% | Potency [6] > 9.22 µM | Potency [7] | Potency [8]
active: Potency [3] 0.501 µM | Potency [14] 2.51 µM

COc1ccc2c(Cc3c4ccccc4cc4ccccc34)cncc2c1O
active: Potency [3] 0.126 µM | Potency [9] 2.51 µM
inactive: Potency [1] > 11.4 µM | activity change, negative = inhibition [2] 9.25% | activity, negative = inhibition [4] -0.764% | Potency [5] > 46 µM | Potency [6] > 9.22 µM | Potency [7] | Potency [13] | Potency [11]

Cc1nc2cnc(Oc3ccccc3)nc2n(CCc2ccccc2)c1=O
inactive: Potency [1] > 11.4 µM | activity change, negative = inhibition [2] 17.9% | activity, negative = inhibition [4] -2.9% | Potency [5] > 9.22 µM | Potency [6] > 46 µM | Potency [7] | Potency [11]
active: Potency [3] 3.16 µM

Cc1ncn(-c2ccccc2O)c1C
active: Potency [3] 0.794 µM
inactive: Potency [1] > 11.4 µM | activity change, negative = inhibition [2] 4.1% | activity, negative = inhibition [4] 6.2% | Potency [5] > 46 µM | Potency [7] | Potency [8]

N=C(N)c1ccc(/C=C\c2ccc(C(=N)N)cc2)cc1
inactive: Potency [1] > 11.4 µM | activity change, negative = inhibition [2] 0.27% | activity change, negative = inhibition [15] -7.18% | activity, negative = inhibition [4] 7.39% | Potency [5] > 46 µM | Potency [6] > 9.22 µM | Potency [7] | Potency [8]
